# Records with an inconclusive call do not appear. Active and inactive are the calls of the source. Calls come from the whole dose curve; as a rule, active = well fitted activation curve with a large enough effect; inconclusive = small, poorly fitted or top-dose-only effect; inactive = flat fitted curve, though single readings scatter. Starred links: 1 amine or outer side, 2 acyl side, 3 side chain; linkers in the order of their positions; H or OH if unused. Positions of bridges follow the written chain, without caps; N, C: chain ends. Non-standard residues stand in square brackets, D forms with d. Residues, ends and D or L forms follow the SMILES beside them. ξ: configuration not given here. *: point of attachment. X3 = C[C@@H](Oc1ccc([C@H](N[*:1])C(=O)[*:2])cc1)[C@]1(/C=C\C(=O)[*:3])CO1; d(aIle) = CC[C@H](C)[C@@H](N)C(=O)O; X2 = CC(C)[C@@H](O)C(C)C(=O)*; ξNMeF = CNC(Cc1ccccc1)C(=O)O; ξT = CC(O)C(N)C(=O)O; ξS = NC(CO)C(=O)O
# Experiment: HEK293 12hr Apoptosis Induction qHTS against the NCATS CANVASS Library (AID 1347361)
# Details: HEK293 caspase-3/7 Caspase-Glo luminescence; series mostly up to 46.1 µM
# Source text: Natural products and their derivatives continue to be wellsprings of nascent therapeutic potential. However, many laboratories have limited resources for biological evaluation, leaving their previously isolated or synthesized compounds largely or completely untested. To address this issue, the Canvass library of natural products was assembled (https://tripod.nih.gov/canvass), in collaboration with academic and industry researchers, for quantitative high-throughput screening (qHTS) across a diverse set of cell-based and biochemical assays. The pure (>85% purity by liquid chromatography/mass spectrometry [LC/MS]) Canvass library of 346 natural products were submitted by 45 academic laboratories and companies around the world. We collected pure natural products to circumvent deconvolution and structure elucidation due to time and resource limitations. The library was formatted into 1536-well plates and evaluated in 50 qHTS (in an 11-pnt concentration series) bioassays with broad scope of disease-relevant mechanisms. The resulting data set from 50 different assays was then systematically analyzed to identify overall trends and specific natural products with interesting biological activities. Reported herein are the results of each individual qHTS and their corresponding assay protocol. The Caspase-Glo (R) (Promega) is a homogeneous, luminescent assay that measures caspase activity. The detection substrate contains tetrapeptide sequence DEVD in an "add-mix-measure" format. The reagent generates a luminescent signal produced by a thermostable luciferase. The luminescence is proportional to the amount of caspase activity in the assay reaction. National Center for Advancing Translational Sciences (NCATS), Rockville, MD National Institute of Health (NIH), Bethesda, Maryland
# Cancer Cell Apoptosis Assay 1. In a 1536 well, white solid bottom tissue culture plates (Corning 7494), HEK293 cancer cells in DMEM + 10% FBS + 1% P/S media were dispensed in each well at a final concentration of 500 cells / well (5uL volume) using the Multidrop Combi (Thermo Fisher Scientific) dispenser. 2. Compounds were pin transferred (~23nL volume) via Wako Pin-tool (Wako Automation, Richmond VA) equipped with a 1536 pin head. The assay plates were treated with compounds in a concentration series with a final concentration range of […] to 103uM. 3. Doxorubicin was used as a control in a 16pnt titration (1mM; 1:2 dilution; 16-points; n = 2; column 3, rows 1 - 32) and was pin transferred via Wako Pin-tool equipped with a 1536 pin head. The final concentration range of doxorubicin is 0.1nM - 4uM. 4. The assay plates were incubated for 12 hours at 37 degrees C/5% CO2/95% Rh. 5. 3uL Caspase-Glo 3/7 (R) (Promega) detection reagent was then added to the assay plates (columns 2 - 48, rows 1 - 32) and incubated at room temperature, covered from light, for 15 min. 6. Luminescence signal was acquired via the ViewLux plate reader (PerkinElmer) using a clear filter, 20 second exposure, and 2x binning settings.
row,SMILES,outcome
1,C/C=C(\C)C(=O)O[C@@H]1[C@@H](O)[C@@H]2O[C@H]3[C@H](O[C@@H](CCCCC)CCCCCCC(=O)CCC(=O)OC[C@@H](O2)[C@H]1OC(=O)/C=C/c1ccccc1)O[C@H](C)[C@H](OC(C)=O)[C@@H]3O,inactive
2,C=CC(C)(C)[C@@]12C[C@H]3C(=O)N/C(=C\c4cnc[nH]4)C(=O)N3[C@@H]1Nc1ccccc12,inactive
3,C=C[C@H]1CN2CCc3c([nH]c4cccc(OC)c34)[C@@H]2C[C@@H]1/C(=C\OC)C(=O)OC,inactive
4,C/C=C/[C@@H]1[C@H]2C[C@@H](C)CC[C@@H]2C(C)=C[C@H]1C(=O)c1c(O)c(-c2ccc(O)cc2)c[nH]c1=O,inactive
5,COC1C(O)C(C)OC(OC2C(Oc3cccc4c(O)c5c(=O)oc6ccc(C)c7c(=O)oc(c34)c5c67)OC(C)C(O)C2O)C1O (centres undefined),inactive
6,CO[C@@]12c3c(C)cc(O)c4c(=O)occ(c34)C(=O)[C@@H]1[C@]13COC(=O)c4c(O)cc(C)c(c41)C(=O)[C@H]2[C@@H]3OC(C)=O,inactive
7,C/C=C1/CN2CC[C@@]34c5ccccc5N(C)[C@@H]3[C@@H]2C[C@@H]1[C@H]4C(=O)OC,inactive
8,C[C@]12CC(O)C3[C@@H](CCC4C[C@@H](O)CC[C@@]43CO)[C@@]1(O)CC[C@@H]2C1=CC(=O)OC1 (some centres undefined),inactive
9,CC(C)CC1C(=O)O[C@H](C(C)C)C(=O)N(C)C(CC(C)C)C(=O)O[C@@H](C(C)C)C(=O)N(C)C(CC(C)C)C(=O)O[C@H](C(C)C)C(=O)N(C)C(CC(C)C)C(=O)O[C@@H](C(C)C)C(=O)N1C (some centres undefined),inactive
10,C=C(C)[C@H]1C(=O)c2c3c(cc4c5c(n1c24)[C@@]1(C)[C@@H](CC[C@H]2[C@](C)(/C=C/C=C(\C)C(=O)O)[C@@H](O)CC[C@@]21C)C5)C1=CC(C)(C)OC(C)(C)[C@H]1[C@@H]3O,inactive
11,CC[C@@H]1CN2CCc3c([nH]c4cccc(OC)c34)[C@@H]2C[C@@H]1/C(=C\OC)C(=O)OC,inactive
12,CC[C@H]1CN2CCc3c([nH]c4cccc(OC)c34)[C@@H]2C[C@@H]1/C(=C\OC)C(=O)OC,inactive
13,CC[C@H](C)[C@H]1NC(=O)[C@@H](NC(=O)C(C)[C@H](O)C(C)C)[C@@H](C)OC(=O)C2COC(=O)CNC(=O)/C=C\[C@]3(CO3)[C@@H](C)Oc3ccc(cc3)[C@H](NC1=O)C(=O)N(C)C(Cc1ccccc1)C(=O)NC(C(C)O)C(=O)N2 (some centres undefined) (X2-T[d(aIle)][X3][ξNMeF][ξT][ξS]; ester 1-C; linker 3-6 via G),inactive
14,C=C[C@]12C=CCN3CC[C@@]4(c5ccccc5NC(=O)[C@@H]4C1)[C@@H]32,inactive
15,CO[C@H]1[C@H](O[C@H]2CC[C@]3(C=O)[C@H]4CC[C@]5(C)[C@@H](C6=CC(=O)OC6)CC[C@]5(O)[C@@H]4CC[C@]3(O)C2)O[C@H](C)[C@H](O)[C@@H]1OC,inactive
16,CCCC[C@@H]1CC[C@H]2CCCC(CCCO)N12 (some centres undefined),inactive
17,CCCC[C@@H](C)/C=C1/CN2CCC[C@H]2[C@@](C)(O)[C@@H]1O,inactive

row,SMILES,outcome
1,COC1=C(C2=C(OC)C(=O)c3cc4c(c(O)c3C2=O)C(=O)O[C@H](C)C4)C(=O)c2c(cc3c(c2O)C(=O)O[C@H](C)C3)C1=O,inactive
2,CCCCC1CC[C@H]2CCCC(CCC)N12 (some centres undefined),inactive
3,CC[C@]12C=CCN3CC[C@]4(C(=C(C(=O)OC)C1)Nc1ccccc14)[C@@H]32,inactive
4,CO[C@H]([C@@H](C)[C@H]1O[C@]1(C)C[C@H](C)/C=C/C=C(\C)[C@H]1O[C@@H](CC(=O)O)CC[C@@H]1C)[C@@H](C)O,inactive
5,C=CC(C)(C)[C@@]12C[C@H]3C(=O)N/C(=C/c4cnc[nH]4)C(=O)N3[C@@H]1Nc1ccccc12,inactive
6,CO[C@H]1C[C@H](O[C@H]2[C@@H](O)C[C@H](O[C@H]3CC[C@]4(C=O)[C@H]5CC[C@]6(C)C(C7=CC(=O)OC7)CC[C@]6(O)[C@@H]5CC[C@]4(O)C3)O[C@@H]2C)O[C@H](C)[C@H]1O[C@H]1C[C@@H](OC)[C@@H](O[C@@H]2O[C@H](CO)[C@@H](O)[C@H](O)[C@H]2O)[C@@H](C)O1 (some centres undefined),inactive
7,C[C@]12CCC3[C@@H](CC[C@@H]4C[C@@H](O)CC[C@]34CO)[C@@]1(O)CC[C@@H]2C1=CC(=O)OC1 (some centres undefined),inactive
8,CC[C@@H]1CN2CCC3(Nc4cccc(OC)c4C3=O)[C@@H]2C[C@@H]1/C(=C\OC)C(=O)OC (some centres undefined),inactive
9,CO[C@@H](/C=C/CC/C=C/C(=O)O)[C@@H](O)[C@H](C)/C=C(\C)[C@H](O)[C@H](C)C(=O)CCCC1CC(=O)NC(=O)C1,inactive
10,C[C@]12CC(O)C3[C@@H](CC[C@@H]4C[C@@H](O)CC[C@]34CO)[C@@]1(O)CC[C@@H]2C1=CC(=O)OC1 (some centres undefined),inactive
11,C[N+](C)(C)CCc1c[nH]c2ccccc12,inactive
12,C/C(=C\[C@H](C)C(=O)C[C@H](O)CC1CC(=O)NC(=O)C1)[C@@H]1OC(=O)/C=C/CC/C=C/C=C/[C@@H]1C,inactive
13,c1ccc2nc3c(cc2c1)[nH]c1ccccc13,inactive
14,O[C@H]1C=C[C@@]23CCN(Cc4cc5c(cc42)OCO5)[C@@H]3C1,inactive
15,C1=C2CCCN[C@H]2C2CC1[C@H]1CCCCN1C2 (some centres undefined),inactive
16,C/C=C1/CN2CC[C@]34C(=C(C(=O)OC)[C@H]1C[C@H]23)Nc1ccccc14,inactive
17,CCC(=O)N[C@@H](C[C@H](C)C(Cl)(Cl)Cl)C(=O)N1C(=O)C=C(OC)[C@@H]1C[C@H](C)C(Cl)Cl,inactive

# Reference: PubChem BioAssay (NCATS)
